# PubChem BioAssay
# The source made the active and inactive calls.
# Assays:
# [1] = tested on: Plasmodium falciparum Sir2 (PF13_0152, Sir2A); experiment: pfSir2 binders on small-molecule microarrays, primary screen, biochemical, small-molecule microarray, 635 nm fluorescence (AID 1098); settings: small-molecule microarray binding, fluorescence 635 nm; higher = more signal;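 also: score merges spot fluorescence intensity with its signal-to-noise ratio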
# [2] = small-molecule microarray binders of probe aDKK1, primary screen, biochemical, biotinylated probe, 635/667 nm fluorescence (AID 1099); settings: higher = more signal;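 also: score merges 667nm spot fluorescence with signal to noise across triplicate slides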
# [3] = small-molecule microarray binders of probe aCHRDL2, primary screen, biochemical, biotinylated probe, 635/667 nm fluorescence (AID 1100); settings: higher = more signal
# [4] = splicing luciferase reporter signal modulators, primary screen, spliceosome inhibition project, cell-based, HEK293, splice +/- reporter (AID 1101); settings: luminescence, 24 h, higher = more signal, called active from +8 up or from −8 down;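 also: HEK293 cells carrying a splicing-competent luciferase reporter gene; test concentration not given here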
# [5] = target: Fibroblast growth factor 10 (Homo sapiens) (UniProt O15520); experiment: FGF10 binders on small-molecule microarrays, primary screen, biochemical, small-molecule microarray, 635 nm fluorescence (AID 1102); settings: FGF10 binding, fluorescence 635 nm, higher = more signal
# [6] = tested on: glycogen synthase kinase-3 (GSK3A per assay name; protocol says GSK3B); experiment: GSK3 binders on small-molecule microarrays, primary screen, biochemical, small-molecule microarray, 635 nm fluorescence, GSK3A (AID 1103); settings: small-molecule microarray binding, fluorescence 635 nm; higher = more signal; also: the record names both GSK3A and GSK3B
# [7] = target: Epidermal growth factor receptor (Homo sapiens) (UniProt P00533); experiment: EGFR binders on small-molecule microarrays, primary screen, biochemical, small-molecule microarray, 635 nm fluorescence (AID 1104); settings: EGFR binding, higher = more signal;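 also: score merges 667 nm emission intensity with spot signal to noise over triplicate slides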
# [8] = target: Follistatin-related protein 3 (Homo sapiens) (UniProt O95633); experiment: FSTL3 binders on small-molecule microarrays, primary screen, biochemical, small-molecule microarray, 635 nm fluorescence (AID 1105); settings: FSTL3 binding, higher = more signal;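 also: score merges emission near 667 nm and signal to noise per printed spot across three slides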
# [9] = target: Dickkopf-related protein 1 (Homo sapiens) (UniProt O94907); experiment: DKK1 binders on small-molecule microarrays, primary screen, biochemical, small-molecule microarray, 635 nm fluorescence scan (AID 1106); settings: DKK1 binding, higher = more signal;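 also: score merges emission near 667 nm with signal to noise over three replicate slides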
# [10] = tested on: Inhibin beta A chain (activin A); experiment: INHBA (activin A) binders on microarrays, primary screen, biochemical, small-molecule microarray, 635 nm fluorescence scan (AID 1107); settings: small-molecule microarray binding, higher = more signal;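 also: mouse activin A protein probed at 4.33 µg/mL on printed slides; score merges bound-protein fluorescence near 667 nm with spot signal-to-noise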
# [11] = tested on: Human papillomavirus type 1a protein E7 (residues 44-93); experiment: HPV1a E7 fragment binders on microarrays, primary screen, biochemical, small-molecule microarray, residues 44-93, 635 nm fluorescence (AID 1108); settings: small-molecule microarray binding, fluorescence 635 nm; higher = more signal;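 also: E7 fragment applied at 1 µg/mL in TBST for 1 h at 4 C; score combines spot fluorescence with its signal to noise ratio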
# [12] = modulators of HCV replicon luciferase signal, primary screen, HCV replication inhibitor project, Huh7 cells, luciferase reporter (AID 1109); settings: 48 h, higher = more signal;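 also: huh7 hepatoma cells harbouring a luciferase neomycin HCV replicon reporter; luciferase luminescence as measure of HCV replicon replication; test concentration not given here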
# [13] = target: Left-right determination factor 2 (Homo sapiens) (UniProt O00292); experiment: LEFTY2 binders on small-molecule microarrays, primary screen, biochemical, small-molecule microarray, 635 nm fluorescence scan (AID 1110); settings: LEFTY2 binding, higher = more signal
# [14] = target: Calmodulin-1 (Homo sapiens) (UniProt P0DP23); experiment: CALM1 binders on microarrays, EGTA buffer, profiling panel, biochemical, small-molecule microarray, Cy5-labelled CALM1 (AID 1111); settings: Cy5-CALM1 binding fluorescence, higher = more signal;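 also: labelled calmodulin applied in Tris saline Tween buffer holding calcium plus EGTA and DTT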
# [15] = target: Calmodulin-1 (Homo sapiens) (UniProt P0DP23); experiment: calcium-bound CALM1 binders on microarrays, profiling panel, artefact control for SMM control-protein annotation, biochemical, small-molecule microarray, Cy5-labelled CALM1, plus calcium (AID 1112); settings: Cy5-CALM1 binding fluorescence, higher = more signal;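 also: score merges spot fluorescence with signal to noise from triplicate slides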
# [16] = small-molecule microarray binders of probe aWnt5a, primary screen, biochemical, biotinylated probe, 635/667 nm fluorescence (AID 1113); settings: higher = more signal;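 also: score merges 667 nm fluorescence intensity with signal-to-noise per printed feature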
# [17] = small-molecule microarray binders of probe aShh, primary screen, biochemical, biotinylated probe, 635/667 nm fluorescence (AID 1114); settings: higher = more signal;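 also: probe is biotin-labelled aShh protein from a stem cell growth factor screen; measures binding of labelled protein to compounds printed on the slide; score merges feature fluorescence at 667 nm with signal-to-noise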
# [18] = small-molecule microarray binders of probe aNog, primary screen, biochemical, biotinylated probe, 635/667 nm fluorescence (AID 1115); settings: higher = more signal;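 also: probe is biotinylated aNog protein used at 0.15 µg/mL for 1 h at 4 C; z-score combines 667 nm fluorescence of each spot with its signal to noise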
# [19] = target: Torsin-1A-interacting protein 1 (Homo sapiens) (UniProt Q5JTV8); experiment: LAP1 binders from COS7 cell lysate, primary screen, small-molecule microarray, 635/667 nm fluorescence (AID 1116); settings: COS7-hLAP1 lysate binding, 635 nm fluorescence, higher = more signal
# [20] = target: Alpha-bungarotoxin (Bungarus multicinctus) (UniProt P60615); experiment: alpha-bungarotoxin binders on microarray, profiling panel, artefact control for SMM control protein annotation, biochemical, small-molecule microarray, Alexa647 label, 635/667 nm fluorescence (AID 1117); settings: alpha-BTX-A647 binding fluorescence, higher = more signal
# Alpha-bungarotoxin (Bungarus multicinctus), sequence (P60615 whole entry, looked up): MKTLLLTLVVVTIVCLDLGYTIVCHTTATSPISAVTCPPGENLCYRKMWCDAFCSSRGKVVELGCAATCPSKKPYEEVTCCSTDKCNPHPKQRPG
# Follistatin-related protein 3 (Homo sapiens), sequence (O95633 whole entry, looked up): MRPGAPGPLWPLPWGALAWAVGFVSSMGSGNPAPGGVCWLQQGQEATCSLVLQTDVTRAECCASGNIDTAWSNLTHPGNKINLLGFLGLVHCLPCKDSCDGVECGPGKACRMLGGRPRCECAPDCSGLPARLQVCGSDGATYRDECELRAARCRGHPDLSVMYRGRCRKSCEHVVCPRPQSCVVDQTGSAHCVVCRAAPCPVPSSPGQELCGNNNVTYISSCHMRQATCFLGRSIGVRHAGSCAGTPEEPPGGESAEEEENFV
# Fibroblast growth factor 10 (Homo sapiens), sequence (O15520 whole entry, looked up): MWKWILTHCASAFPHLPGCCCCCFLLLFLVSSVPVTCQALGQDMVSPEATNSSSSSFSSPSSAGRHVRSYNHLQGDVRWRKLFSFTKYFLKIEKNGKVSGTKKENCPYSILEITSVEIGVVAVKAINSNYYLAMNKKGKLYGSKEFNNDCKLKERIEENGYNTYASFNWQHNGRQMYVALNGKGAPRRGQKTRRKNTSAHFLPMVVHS
# Left-right determination factor 2 (Homo sapiens), sequence (O00292 whole entry, looked up): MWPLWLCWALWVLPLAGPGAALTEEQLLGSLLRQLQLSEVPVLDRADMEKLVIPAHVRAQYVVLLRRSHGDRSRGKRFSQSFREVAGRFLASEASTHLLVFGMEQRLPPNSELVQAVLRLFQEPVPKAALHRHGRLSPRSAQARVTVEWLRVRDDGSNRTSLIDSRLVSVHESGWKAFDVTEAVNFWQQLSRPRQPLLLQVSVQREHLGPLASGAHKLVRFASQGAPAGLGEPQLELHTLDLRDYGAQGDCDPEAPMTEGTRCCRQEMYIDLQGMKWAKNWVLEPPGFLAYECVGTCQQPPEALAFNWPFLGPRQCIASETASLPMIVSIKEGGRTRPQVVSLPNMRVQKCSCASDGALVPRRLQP
# Torsin-1A-interacting protein 1 (Homo sapiens), sequence (Q5JTV8 whole entry, looked up): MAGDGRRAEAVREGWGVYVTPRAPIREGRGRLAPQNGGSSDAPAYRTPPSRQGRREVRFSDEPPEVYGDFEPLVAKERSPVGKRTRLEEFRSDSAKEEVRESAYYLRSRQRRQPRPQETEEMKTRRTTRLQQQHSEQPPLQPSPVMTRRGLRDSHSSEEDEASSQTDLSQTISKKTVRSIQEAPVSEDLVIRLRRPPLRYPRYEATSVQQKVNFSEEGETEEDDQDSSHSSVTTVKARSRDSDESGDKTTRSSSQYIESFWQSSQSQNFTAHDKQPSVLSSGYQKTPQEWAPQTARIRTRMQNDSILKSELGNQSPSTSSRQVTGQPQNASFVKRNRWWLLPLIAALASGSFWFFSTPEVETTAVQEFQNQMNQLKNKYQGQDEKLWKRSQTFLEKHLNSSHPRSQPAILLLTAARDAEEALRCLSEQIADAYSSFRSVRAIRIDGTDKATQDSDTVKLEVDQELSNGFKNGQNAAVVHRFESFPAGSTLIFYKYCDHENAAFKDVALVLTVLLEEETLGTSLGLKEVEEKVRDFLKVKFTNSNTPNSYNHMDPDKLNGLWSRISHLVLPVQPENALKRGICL
# Epidermal growth factor receptor (Homo sapiens), sequence (P00533 whole entry, looked up): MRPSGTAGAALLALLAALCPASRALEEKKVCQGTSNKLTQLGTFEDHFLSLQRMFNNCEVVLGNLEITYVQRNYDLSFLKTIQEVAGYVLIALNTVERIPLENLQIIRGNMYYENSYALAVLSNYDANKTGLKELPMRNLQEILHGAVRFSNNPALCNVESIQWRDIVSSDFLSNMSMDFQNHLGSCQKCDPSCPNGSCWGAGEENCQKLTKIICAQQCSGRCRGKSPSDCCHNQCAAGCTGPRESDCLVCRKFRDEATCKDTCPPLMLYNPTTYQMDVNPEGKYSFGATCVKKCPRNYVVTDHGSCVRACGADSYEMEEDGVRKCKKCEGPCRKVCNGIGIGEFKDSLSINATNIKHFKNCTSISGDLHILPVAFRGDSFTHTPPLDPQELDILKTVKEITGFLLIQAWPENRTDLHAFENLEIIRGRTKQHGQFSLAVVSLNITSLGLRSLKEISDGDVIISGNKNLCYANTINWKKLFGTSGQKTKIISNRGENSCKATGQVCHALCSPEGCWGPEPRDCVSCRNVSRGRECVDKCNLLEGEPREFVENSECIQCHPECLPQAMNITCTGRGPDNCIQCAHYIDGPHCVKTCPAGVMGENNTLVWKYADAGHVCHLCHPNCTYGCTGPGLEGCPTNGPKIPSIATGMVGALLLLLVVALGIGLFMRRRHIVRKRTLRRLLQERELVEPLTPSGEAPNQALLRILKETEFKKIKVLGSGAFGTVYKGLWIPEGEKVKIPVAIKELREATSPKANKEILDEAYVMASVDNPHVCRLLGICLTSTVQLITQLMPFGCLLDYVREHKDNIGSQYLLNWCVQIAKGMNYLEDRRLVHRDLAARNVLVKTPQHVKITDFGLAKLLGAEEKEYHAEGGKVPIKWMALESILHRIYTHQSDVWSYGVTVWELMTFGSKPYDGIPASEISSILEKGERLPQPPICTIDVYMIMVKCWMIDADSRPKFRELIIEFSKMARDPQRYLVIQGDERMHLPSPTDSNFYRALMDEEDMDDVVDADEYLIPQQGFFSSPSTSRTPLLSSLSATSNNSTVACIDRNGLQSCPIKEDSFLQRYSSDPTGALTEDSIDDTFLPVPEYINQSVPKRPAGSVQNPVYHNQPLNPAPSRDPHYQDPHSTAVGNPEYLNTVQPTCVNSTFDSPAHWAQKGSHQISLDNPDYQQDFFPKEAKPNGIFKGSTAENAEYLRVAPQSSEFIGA
# Dickkopf-related protein 1 (Homo sapiens), sequence (O94907 whole entry, looked up): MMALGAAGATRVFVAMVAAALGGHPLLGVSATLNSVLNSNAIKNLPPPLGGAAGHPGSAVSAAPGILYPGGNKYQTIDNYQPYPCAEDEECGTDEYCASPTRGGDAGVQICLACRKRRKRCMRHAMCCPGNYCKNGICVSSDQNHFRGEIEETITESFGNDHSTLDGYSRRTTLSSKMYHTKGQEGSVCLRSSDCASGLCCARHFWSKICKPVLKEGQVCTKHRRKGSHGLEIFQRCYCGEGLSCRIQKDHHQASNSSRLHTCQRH
SMILES,composite z-score [1],composite z-score [2],composite z-score [3],z-score [4],composite z-score [5],composite z-score [6],composite z-score [7],composite z-score [8],composite z-score [9],composite z-score [10],composite z-score [11],z-score [12],composite z-score [13],composite z-score [14],composite z-score [15],composite z-score [16],composite z-score [17],composite z-score [18],composite z-score [19],composite z-score [20]
COc1ccc(NN2C(C(O)c3ccc(OC)cc3)C=CC3C(=O)N(C4CCCCC4)C(=O)C32)cc1 (stereo not given),0.797,0.702,0.501,-0.316 (inactive),0.608,1.14,0.556,1.04,-0.101,1.2,1.2,-1.02,0.318,0.566,-0.366,0.0357,0.191,0.571,0.53,1.08
[N-]=[N+]=NCc1ccccc1[C@@H]1OC(c2ccc(OCCCO)cc2)=N[C@]1(Cc1ccccc1)C(=O)NCc1ccccc1,0.869,-0.0406,0.996,-1.29 (inactive),0.769,0.113,0.131,0.529,-0.154,0.656,1.28,-2.34,0.0086,1.87,0.237,0.0495,0.0181,-0.489,1.12,0.688
CN1C=C(C(=O)OCCS(C)(=O)=O)C(C(=O)OCCS(C)(=O)=O)=CC(CCCO)=CC1c1ccc(CN2CCCC2)cc1 (stereo not given),0.867,0.633,0.539,-0.0863 (inactive),1.27,1.3,0.566,1.32,0.602,0.969,1.45,-1.36,0.595,0.693,-0.551,-0.0087,0.261,0.827,0.51,0.745
COC(=O)[C@@]1(Cc2ccccc2CN=[N+]=[N-])COC(c2ccc(OCCCO)cc2)=N1,1.97,0.269,1.23,0.861 (inactive),-1.76,-1.02,-1.76,-1.68,-3.61,-1.48,-0.273,-0.221,-2.75,-0.759,0.0354,-0.292,1.69,0.199,0.202,3.02
COCCOC(=O)N1C(=O)[C@@]2(c3cc(C#Cc4ccc(OC)cc4)ccc31)[C@H](C(=O)N1CCCCCCC1)[C@H]1C(=O)O[C@H](c3ccccc3)[C@H](c3ccccc3)N1[C@@H]2c1ccccc1OCCO,1.55,2.5,1.57,0.00537 (inactive),0.766,1.32,1.07,1.56,1.61,1.66,1.35,-0.0111,0.647,2.42,1.49,1.16,0.451,1.53,4.47,2.27
COc1ccc(CCNC(=O)[C@@]2(Sc3ccc(C)cc3)CC(=O)N(C(C)C)[C@@H]2c2ccc(CO)cc2)cc1,1.41,0.0055,0.983,0.239 (inactive),-0.855,-0.897,-2.03,-1.45,-2,-0.87,0.889,-0.887,-2.73,0.359,-0.242,-0.28,0.0121,-0.209,-1.16,-0.563
CN(C)C(=O)[C@]1(Cc2ccccc2CN=[N+]=[N-])N=C(c2ccc(OCCCO)cc2)O[C@@H]1c1ccccc1N=[N+]=[N-],1.18,0.805,0.884,-1.27 (inactive),0.939,0.631,-0.205,0.264,-0.0994,0.814,1.44,-1.6,-0.472,1.71,0.422,-0.0161,0.0639,0.526,0.609,1.14
COc1ccc(C(O)C2C=CC3C(=O)N(C)C(=O)C3N2Nc2ccc([N+](=O)[O-])cc2[N+](=O)[O-])cc1OCc1ccccc1 (stereo not given),0.994,1.23,1.24,1.16 (inactive),0.895,0.858,0.0333,0.84,-0.508,0.718,1.39,0.714,-0.0506,0.211,-0.0482,0.112,0.28,1.38,0.527,1.5
COCCCNC(=O)[C@@H]1c2ccccc2C(=O)N(Cc2cc(C(F)(F)F)cc(C(F)(F)F)c2)[C@H]1c1ccc(CO)cc1,-1.09,1.15,0.291,-0.475 (inactive),-0.0413,0.0135,-0.301,0.142,0.346,0.92,0.0861,-0.293,-0.323,0.0808,0.232,-0.105,0.0091,0.896,0.208,-0.543
COc1ccc([Si](C)(C)[C@@H]2[C@@H](CC(=O)N(CCO)Cc3ccccc3)O[C@]3(C(=O)N(Cc4ccc(N5CCC5=O)cc4)c4ccccc43)[C@H]2C)cc1,1.41,-0.26,0.618,-1.9 (inactive),0.0525,-0.808,0.359,0.953,0.919,0.0242,-0.382,-4.13,1.14,0.086,0.734,-0.176,0.0898,-0.194,0.357,0.295
COCCOC(=O)N1C(=O)[C@@]2(c3ccccc31)[C@H](C(=O)N1CCCCCCC1)[C@H]1C(=O)O[C@H](c3ccccc3)[C@H](c3ccccc3)N1[C@@H]2c1ccc(O)cc1,1.86,2.77,1.76,-0.216 (inactive),1.38,1.35,1.32,1.68,1.93,1.92,1.4,-1.06,1.17,2.73,1.56,1.39,1.04,2.12,5.09,3.37
